Laboratory results published in PubChem BioAssay (NCI).
The panel holds about 83,000 compounds, 20% with a hit somewhere; the sample as a whole holds those more often.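 Assay: single dose, 48 h. Readout: percent growth (0 = no net growth; negative = cell death). Active: <10.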 Unmarked numbers belong to inactive results. Activity calls are given as the source filed them.

The molecules below were run on ACHN renal (assay: NCI-60 one-dose screen, 48 h (100 = growth as untreated, 0 = no growth, -100 = all killed)). Details: 10 µM.

Row | SMILES | growth
1 | CCOS(=O)(=O)c1c(C(C)C)cc(C(C)C)cc1C(C)C | 104%
2 | CC(C)CCN(CCC(C)C)CC(=O)Nc1ccc(S(=O)(=O)c2ccc(NC(=O)CN(CCC(C)C)CCC(C)C)cc2)cc1 | 69.7%
3 | O=C(N/N=C/c1cc([N+](=O)[O-])ccc1O)c1cccc2ccccc12 | 15.7%
4 | COc1cc(Cc2cc(-c3ccccc3)n[nH]c2=O)cc(OC)c1OC | 86.4%
5 | C1CN(CC2CCC(CN3CCOCC3)O2)CCO1 (stereo not given) | 38.9%
6 | Cc1cc(=O)n2nnc3cc(Cl)c(Cl)cc3n12 | 90.2%
7 | CC(=O)N[C@H](C(=O)N[C@@H](CCCNC(=N)N)C(=O)N[C@@H](CCCCN)C(=O)N[C@@H](CCCNC(=N)N)C(=O)N[C@]1(C)CCCCCC/C=C\CCC[C@@](C)(C(=O)N[C@@H](CCCNC(=N)N)C(=O)N[C@@H](CCC(=O)O)C(=O)N[C@@H](CC(C)C)C(=O)N[C@H](C(=O)N[C@@H](CCC(=O)O)C(N)=O)C(C)C)NC(=O)[C@H](CCC(N)=O)NC(=O)[C@H](CC(C)C)NC(=O)[C@H](CC(C)C)NC(=O)[C@H](CCCNC(=N)N)NC(=O)[C@H](CCCNC(=N)N)NC(=O)[C@H](CC(C)C)NC1=O)C(C)C | 9.21% (active)
8 | Cc1ccc(/C=C2/C(=O)N(C)c3ccc(S(=O)(=O)Nc4ccc(C(C)(C)C)cc4)cc32)s1 | 56%
9 | CC(=O)[C@H]1CC[C@]2(C)[C@@H]1CC[C@@H]1[C@@]3(C)CC(CCC#N)(CCC#N)C(=O)C(C)(C)[C@@H]3CC[C@]12C | 95.2%
10 | O=C(CCn1cnc2c(cc(-c3ccccc3)n2-c2ccccc2)c1=O)Nc1ccc(F)cc1 | 55.7%
11 | Cc1c(Cl)cccc1NC(=O)CN1CCOCC1 | 109%
12 | CC(C)(C)OC(=O)CN1CCc2c(sc3ncnc(N/N=C/c4cccc5ccccc45)c23)C1 | 15.7%
13 | CCn1c(SCc2ccc(C)cc2)nnc1-c1nn(-c2ccc(Cl)cc2Cl)c(-c2ccc(Cl)cc2)c1C | 2.32% (active)
14 | O=C(Nc1nc(-c2ccccc2)nc2c1sc(=S)n2-c1ccccc1)C(F)(F)F | 91.3%
15 | Cc1c[nH]c(=O)n(Cc2nnc(CCC(=O)c3nc4ccccc4[nH]3)o2)c1=O | 61.1%
16 | CCCCN(CCCC)C(=O)[C@H](CC)[C@@H]1CC[C@@H](C)[C@@H]([C@H](C)[C@@H](O)[C@@H](C)C(=O)[C@H](CC)C2O[C@]3(C=CC(=O)[C@]4(CC[C@@](C)([C@H]5CC[C@](O)(CC)[C@H](C)O5)O4)O3)[C@H](C)C[C@@H]2C)O1 (stereo not given in full) | 13.7%
17 | CCN(CC)CCOc1cccc2c1C(=O)c1ccccc1C2=O | 92.5%
18 | COc1cc(OC)c2c(=O)c(O)c(-c3ccccc3)oc2c1 | 68%
19 | COc1ccc(-c2cc(-c3ccccc3)nc(SCCCC(=O)NO)n2)cc1 | -17.8% (active)
20 | COc1cc(-c2nn(-c3ccc(NC(=O)NCCNS(=O)(=O)c4ccc(F)cc4)cc3)cc2-c2ccncc2)ccc1Cl | 23.7%

Row | SMILES | growth
21 | Cc1[nH]c2ccccc2c1/C=N/Nc1ncnc2sc3c(c12)CCN(CC(=O)OC(C)(C)C)C3 | 54.2%
22 | O=C1CSC(=S)N1/N=C/c1ccc(Cl)s1 | 98.4%
23 | O=C(CC(CC(=O)c1ccccc1)c1ccccc1O)c1ccccc1 | 99.3%
24 | CCOC(=O)c1cc(C(=O)c2cc(OC)cc(OC)c2)n2nc(C)ccc12 | 60.5%
25 | CCCc1cn(CC(=O)Nc2nc3ccccc3s2)nn1 | 101%
26 | CC(CN(C)C)Oc1ccc(OC(C)CN(C)C)c2c1C(=O)c1ccccc1C2=O (stereo not given) | 28%
27 | COc1cc(-c2nn(-c3cccc(NC(=O)NCCNC(=O)c4cccc(C(F)(F)F)c4)c3)cc2-c2ccncc2)ccc1Cl | 48.4%
28 | Cc1ccc(NCCNCC(C)(C)O)c2c(=O)c3ccc(Cl)cc3sc12 | 3.43% (active)
29 | CNS(=O)(=O)Oc1ccc(-c2sc3cc(OS(=O)(=O)NC)ccc3c2C(=O)c2ccc(OCCN3CCCCC3)cc2)cc1 | 96.8%
30 | CN(C)CCOc1ccccc1NC1=C(Cl)C(=O)C(Nc2ccccc2OCCN(C)C)=C(Cl)C1=O | -84.1% (active)
31 | COc1cc(-c2nn(-c3cccc(NC(=O)CCNc4ccc(N5CCOCC5)cc4)c3)cc2-c2ccncc2)ccc1Cl | 15.8%
32 | C=CCSC(CC)(CC)C(=O)NC | 107%
33 | Cc1c(Cl)cccc1NC(=O)CCCl | 108%
34 | CC(=O)C1N=NCC1c1ccccc1 (stereo not given) | 95.8%
35 | CCN(CC)CCOc1cccc2c1C(=O)c1cccc(OCCN(CC)CC)c1C2=O | 17.7%
36 | CC(C)(C)OC(=O)CN1CCc2c(sc3ncnc(N/N=C/c4ccccc4Br)c23)C1 | 56.6%
37 | N#CCc1csc(Cc2ccccc2)n1 | 109%
38 | Clc1ccc(C2=NN=C3C(Cc4ccccc4)=Nc4ccccc4N3C2)cc1 | 63.2%
39 | CCN(CC)CC(=O)N(CC)c1ccc(C)c(Cl)c1 | 117%
40 | COc1cc(-c2csc(NC(=O)Nc3ccc(Cl)c(C(F)(F)F)c3)n2)cc(OC)c1OC | -8.21% (active)
